From PubChem BioAssay (NCI)
This is part of a sample that, as a whole, favours compounds with a hit. Of some 83,000 tested, about 20% had one in any assay.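 96-well plates, one dose, 48 hours. Percent growth reported; active if below 10.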 Calls of active or inactive are those of the source.

tested on: MDA-MB-468 breast; test: NCI-60 one-dose screen, 48 h (100 = growth as untreated, 0 = no growth, -100 = all killed); conditions: 10 µM unless noted

SMILES	growth
COc1cc2oc(-c3cccc(NC(=O)c4cc(NC(=O)[C@H](C)NC(=O)OC(C)(C)C)ccc4C)c3)cc(=O)c2c(OC)c1OC	84.3% (inactive)
COc1cc2ncnc(Oc3ccc(NC(=O)Nc4ccc(C5(C#N)CCCC5)cc4)c4ccccc34)c2cc1OC	38.2% (inactive)
CC(C)(C)Nc1nc2c(OCCc3ccccc3)cccn2c1-c1ccc(O)cc1	26% (inactive)
CN1C(=O)N(C)C2C1NN=c1s/c(=C\c3ccc(Br)cc3)c(=O)n12 (stereo not given)	10.8% (inactive)
C#CCNC(=O)CC[C@]1(C)[C@H]2CC[C@@H]3[C@@H]([C@@](C)(O)CCC=C(C)C)CC[C@@]3(C)[C@]2(C)CC[C@H]1C(=C)C	48.5% [100 µM] (inactive)
C=CCn1c(SCC(=O)Nc2cccc(C(=O)/C=C/c3ccc(Br)cc3)c2)nc2ccccc2c1=O	99.6% (inactive)
O=C(OCC(O)C(=O)NC12CC3CC(CC(C3)C1)C2)c1cccc(Br)c1 (stereo not given)	99.9% (inactive)
NC(N)=Nc1nc2ccccc2o1	106% (inactive)
COP(=O)(OC)C(C)(C)CC(=O)CC(C#N)(C#N)C(C#N)C#N	104% (inactive)
CC(C)Cn1c2c(c(=S)[nH]c1=O)CCC2	112% (inactive)
COc1ccc(Cl)cc1NC(=O)c1cc2c([nH]1)-c1nc(N)sc1CCC2	103% (inactive)
O=c1[nH]nc(-c2ccc(Br)cc2)cc1Cc1ccc(O)cc1	107% (inactive)
CCNCCCn1c2c(c3ccc([N+](=O)[O-])cc3c1=O)C(=O)c1cc(OC)cnc1-2	-34.3% (active)
NCCN1CCNCC1	95.2% (inactive)
Clc1ccc2c(NCCCN3CCOCC3)c3oc4ccccc4c3nc2c1	35.7% (inactive)
C[C@@H]1N=C(c2ccc3ccccc3c2)Nc2nc3ccccn3c2C1=O	50.5% (inactive)
Clc1ccc(-c2nc(C(Cl)Cl)nc3cc(-c4ccccc4)nn23)cc1	-33.8% (active)
O=C(O)c1cn(C2CC2)c2cc(N3CCN(C(=O)N/N=C/c4cccc5ccccc45)CC3)c(F)cc2c1=O	103% (inactive)
COc1ccc(C(C)=C(c2ccc(OCCN(C)C)cc2)c2ccc(OCCN(C)C)cc2)cc1	-76.9% (active)
O=Cc1c(O)c2ccccc2[nH]c1=O	94.5% (inactive)

SMILES	growth
CCCCCCN1C(=O)CN=C1Nc1ccc2cc3ccc(NC4=NCC(=O)N4CCCCCC)cc3nc2c1	3.94% (active)
O=C(OC1CCCC1)c1ccccc1Cl	132% (inactive)
Cc1nn(-c2cccc(Cl)c2)c(C)c1N=Nc1ccc(Br)cc1	97.6% (inactive)
C=C(C[C@@](O)(C(=O)Oc1ccccc1)C(=O)C1CCCCC1)c1ccccc1	85.3% (inactive)
O=C(CN1CCN(c2cc(=O)n(-c3ccccc3)c3ccccc23)CC1)Nc1cccc(C(F)(F)F)c1	4.55% (active)
CCCCCn1ncc(-c2c(O)c(O)cc3c(O)c(-c4c(C)cc5c(-c6cnn(CCCCC)n6)c(O)c(O)cc5c4O)c(C)cc23)n1	-2.7% (active)
C=C(C)[C@@H]1CC[C@]2(C(=O)n3ccnc3)CC[C@]3(C)[C@H](CC[C@@H]4[C@@]5(C)CCCNC(C)(C)[C@@H]5CC[C@]43C)[C@@H]12	-11.1% (active)
O=C1c2ccccc2NC(c2cn(-c3ccccc3)nc2-c2cccs2)N1Cc1ccccc1 (stereo not given)	95.4% (inactive)
O=c1[nH]c(=S)[nH]c(O)c1/C=C1\C=Nc2ccccc21	103% (inactive)
CCSc1nc(-c2cccs2)n2nc(-c3ccco3)cc2n1	-37.1% (active)
O=C1NN(C(=O)c2ccc(Cl)cc2)C(c2ccccc2)=N/C1=C\c1ccc(F)cc1	67.9% (inactive)
CC(=O)C1Cc2ccccc2C1=O (stereo not given)	105% (inactive)
Nc1ncnc2c1nc(N)n2C1OC(CO)C(O)C1O (stereo not given)	-73.6% (active)
O=C1/C(=C/c2ccc(F)cc2)CN(C(=O)C(Cl)Cl)C/C1=C\c1ccc(F)cc1	-47% (active)
CCCCCCCCCCCCNc1ncnc2[nH]ncc12	55.7% (inactive)
Cc1ccc(-c2nc3ccc(Cl)cn3c2NC2CCCCC2)o1	78.2% (inactive)
C[n+]1c2ccccc2c(Nc2ccc(N3CCCCC3)cc2)c2[nH]c3ccccc3c21	-73.8% (active)
Cc1nc2c(c(-c3ccccc3)n1)Cc1c(ccc3ccccc13)O2	90.5% (inactive)
COc1cc2c(c(OC)c1OC)-c1ccc(NN(C(=O)c3ccccc3)C(=O)c3ccccc3)c(=O)cc1[C@@H](NC(C)=O)CC2 (tested in a mixture with another compound)	19.5% (inactive)
CC1(CO)CCCC12OCCO2 (stereo not given)	102% (inactive)
